According to PubChem BioAssay (NCATS):
Records with an inconclusive call do not appear. A number with no mark means an inactive call. Active and inactive are the calls of the source. The call rests on the fitted dose curve; in most records, active means well fitted cell-killing curve with a large enough effect; inconclusive means small, poorly fitted or top-dose-only effect; inactive means flat fitted curve, though single readings scatter.

experiment: Cellular viability qHTS for adrenocortical cancer (ACC) cell line NCI-H295R (AID 1963990); details: CellTiter-Glo ATP luminescence, 48 h; series mostly up to 46.1 µM; activity change, negative = viability loss: at the top concentration; further: nearly all actives have a fitted effect of over 60% in size;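 on activity change, negative = viability loss: 0% = DMSO only wells and -100% = full killing with cytotoxic reference compound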
How it was run: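 CellTiter-Glo ATP luminescence, read 48 h after compound addition, measured viability of NCI-H295R adrenocortical cells grown serum-free with ITS. Final concentrations spanned up to 46 uM. Data normalized to DMSO and doxorubicin, fitted for IC50 and maximal response.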

Row | Structure (SMILES) | activity change, negative = viability loss | Potency
1 | COC(=O)N[C@@H](C)CNc1nccc(-c2cn(C(C)C)nc2-c2cc(Cl)cc(NS(C)(=O)=O)c2F)n1 | 1.32% | –
2 | COc1cc2nc(Cl)nc(N)c2cc1OC | -23.8% | –
3 | COc1c(N2C[C@@H]3CCCN[C@@H]3C2)c(F)cc2c(=O)c(C(=O)O)cn(C3CC3)c12 | -15.9% | –
4 | C[C@@H]1CCN(C(=O)N2CCCC2)C[C@@H]1N(C)c1ncnc2[nH]ccc12 | 9.59% | –
5 | Cn1ncc(Cl)c1-c1cc(C(=O)NC(CN)Cc2ccc(F)c(F)c2)oc1Cl (stereo not given) | – | 3.16 µM (active)
6 | CNc1nc(C)nc(N[C@H]2CCC[C@@H](C(=O)NCc3ccc(C#N)cc3C(F)(F)F)C2)n1 | -9.8% | –
7 | Nc1ccncc1N | -14.2% | –
8 | N=C(N)N | -13.6% | –
9 | CCCC(=O)O[C@]1(C(=O)COC(=O)CC)CC[C@H]2[C@@H]3CCC4=CC(=O)CC[C@]4(C)[C@H]3[C@@H](O)C[C@@]21C | -4.88% [at 20 µM] | –
10 | O=C1c2c(O)cccc2Cc2cccc(O)c21 | 13.9% | –
11 | N#Cc1cccc(-c2c[nH]c3ncnc(N4CCOCC4)c23)c1 | 9.91% | –
12 | O=C(NN1CCCC1)NS(=O)(=O)c1ccc(Cl)cc1 | -28.2% | –
13 | Nc1nc(N)c2nc(-c3ccccc3)c(N)nc2n1 | – | 4.61 µM (active)
14 | O=C(NCC(=O)N1CC[C@H](NC2CCC(O)(c3ccc(-c4ncccn4)cn3)CC2)C1)c1cccc(C(F)(F)F)c1 (stereo not given in full) | -25% | –
15 | CCCCCCCCCCCCCCCC(=O)OC(C)C | -12.1% | –
16 | Oc1c(I)cc(I)c2cccnc12 | – | 3.66 µM (active)
17 | NCCO | -8.53% [at 92.7 µM] | –
18 | CC1c2ccccc2CN1NC(=O)c1ccc(Cl)c(S(N)(=O)=O)c1 (stereo not given) | 2.36% | –
19 | CCN(CC)CC(=O)Nc1c(C)cccc1C | -1.05% | –
20 | CC(CN(C)C)C(C)(O)Cc1ccc(Cl)cc1 (stereo not given) | -5.75% | –

Row | Structure (SMILES) | activity change, negative = viability loss | Potency
21 | NC(=O)N[C@@H](CCC(=O)O)C(=O)O | -10% | –
22 | NS(=O)(=O)c1ccc(Cl)c(S(N)(=O)=O)c1 | 14.8% | –
23 | Brc1ccccc1-c1ccccc1 | 6.96% [at 92.7 µM] | –
24 | NC(=O)NC1N=C([O][Al])NC1=O (stereo not given) | -2.05% | –
25 | C[C@H](CN1CCCC1)C(=O)c1ccc(C(F)(F)F)cc1 | -2.98% | –
26 | Cc1c(N(C)CS(=O)(=O)O)c(=O)n(-c2ccccc2)n1C | -3.95% | –
27 | Cc1ccc(NC(=O)Nc2cc(C(F)(F)F)ccc2F)cc1Nc1ccc2c(c1)NC(=O)/C2=C\c1ccc[nH]1 | – | 25.1 µM (active)
28 | CCN1CCC[C@H]1CNC(=O)c1c(O)c(Cl)cc(Cl)c1OC | -1.26% | –
29 | CCOC(=O)c1ccc(O)cc1 | -4.81% | –
30 | Cc1nc([N+](=O)[O-])cn1-c1ccc([N+](=O)[O-])cc1 | -0.646% | –
31 | CN(C)CCCO[C@@H]1[C@H]2OC(C)(C)O[C@H]2O[C@@H]1C(O)CO (stereo not given in full) | -13.2% | –
32 | CC(C)NCC(O)c1ccc2ccccc2c1 (stereo not given) | 8.42% | –
33 | CC1CC(OC(=O)C(O)c2ccccc2)CC(C)(C)N1C (stereo not given) | -1.46% | –
34 | O=[N+]([O-])c1nccn1CO[C@@H](CO)[C@H](O)CO | -21.7% | –
35 | CC1(C)S[C@@H]2[C@H](NC(=O)C(c3ccccc3)S(=O)(=O)O)C(=O)N2[C@H]1C(=O)O (stereo not given in full) | 0.325% | –
36 | O=C(O)c1cn(C2CC2)c2cc(Cl)c(F)cc2c1=O | 5.6% | –
37 | CN1CCC(N(Cc2cccs2)c2ccccc2)CC1 | -0.314% | –
38 | OC[C@]1(O)OC[C@@H](O)[C@H](O)[C@@H]1O | -0.722% | –
39 | Cc1cccc(C(=O)O)c1O | -15.5% | –
40 | O=C1c2cccc3c2[C@H](CCC3)CN1[C@@H]1CN2CCC1CC2 | -27.8% | –
